Source: PubChem BioAssay (National Center for Advancing Translational Sciences (NCATS))
This is a sample that favours compounds with a hit; in the whole collection about 11% have one here.
NPR1 antag: blocks ANP-stimulated signaling of human Npr1 receptor | P16066 | HEK293 hNpr1 GloSensor cGMP, ANP-stimulated luminescence | Potency, µM (highest dose often 46.3 µM), actives largely listed as inhibitors | hit rate 1.6% among 76,000; calls by dose curve; note: nearly all actives have a fitted effect of over 60% in size
Target sequence (P16066 whole entry, looked up): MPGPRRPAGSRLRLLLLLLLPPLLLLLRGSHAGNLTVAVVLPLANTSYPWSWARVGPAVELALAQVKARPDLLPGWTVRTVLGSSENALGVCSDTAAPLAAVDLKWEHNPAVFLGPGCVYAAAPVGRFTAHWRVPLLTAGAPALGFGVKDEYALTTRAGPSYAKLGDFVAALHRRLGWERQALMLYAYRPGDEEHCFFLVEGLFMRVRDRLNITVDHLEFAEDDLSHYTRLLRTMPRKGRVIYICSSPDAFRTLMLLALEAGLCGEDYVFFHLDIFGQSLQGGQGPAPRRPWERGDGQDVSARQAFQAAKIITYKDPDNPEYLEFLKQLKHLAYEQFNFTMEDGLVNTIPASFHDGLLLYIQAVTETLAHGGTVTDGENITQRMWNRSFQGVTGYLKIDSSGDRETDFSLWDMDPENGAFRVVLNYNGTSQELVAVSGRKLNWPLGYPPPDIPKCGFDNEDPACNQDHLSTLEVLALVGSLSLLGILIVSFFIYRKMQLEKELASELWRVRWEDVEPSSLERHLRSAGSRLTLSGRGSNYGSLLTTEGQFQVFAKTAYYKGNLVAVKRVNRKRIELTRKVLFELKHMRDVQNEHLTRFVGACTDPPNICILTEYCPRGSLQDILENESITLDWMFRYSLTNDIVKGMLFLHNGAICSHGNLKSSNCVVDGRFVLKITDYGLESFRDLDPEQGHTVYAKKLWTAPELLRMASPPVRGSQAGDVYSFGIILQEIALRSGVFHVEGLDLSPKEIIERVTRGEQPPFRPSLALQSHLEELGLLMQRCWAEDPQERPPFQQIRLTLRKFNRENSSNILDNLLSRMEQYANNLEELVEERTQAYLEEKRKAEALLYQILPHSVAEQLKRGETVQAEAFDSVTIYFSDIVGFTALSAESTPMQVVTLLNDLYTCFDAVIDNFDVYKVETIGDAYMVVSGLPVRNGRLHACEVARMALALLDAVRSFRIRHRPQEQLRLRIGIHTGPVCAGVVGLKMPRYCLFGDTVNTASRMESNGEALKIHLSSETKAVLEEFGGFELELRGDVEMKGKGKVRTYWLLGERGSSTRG
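HEK293 cells stably expressing human Npr1 and cGMP GloSensor pGS-40F, loaded 2 h with 2% GloSensor reagent, given compound 30 min at room temperature. Luminescence read before and 20 min after 0.1 nM hNppA.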
HEK cytotox: HEK 293 cell cytotoxicity; Potency, µM (titrated, usually from 115 µM), actives largely listed as inhibitors; HEK 293 viability, ATP luminescence (CellTiter-Glo), 48-72 h; hit rate 6.6% among 94,000; note: nearly all actives have a fitted effect of over 60% in size
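Luminescence from cellular ATP, measured with CellTiter-Glo, indicates HEK 293 viability. Cells plated at 250 cells/well are treated with compound for 48 or 72 hr at 37 degree Celsius before reagent addition.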
FLuc inh: Photinus pyralis luciferase inhibition; Potency, µM (titrated, usually from 115 µM), most hits filed as inhibitors; purified P. pyralis luciferase, luminescence, biochemical; hit rate 2.5% among 76,000; AID 1347043; note: nearly all actives have a fitted effect of over 65% in size
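Luminescence read by CCD imager after adding enzyme (10nM final) to wells holding compound, titrated in qHTS. Substrates 10uM each D-luciferin and ATP; buffer 50mM Tris acetate pH 7.5, 10mM Mg acetate, Tween-20, BSA.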
NIH3T3 tox: kills NIH 3T3 cells; AID 1345082; NIH 3T3 viability, CellTiter-Glo ATP luminescence, 48-72 h; hit rate 4.3% among 94,000; Potency, µM (titrated, usually from 96.7 µM), actives largely listed as inhibitors; note: nearly all actives have a fitted effect of over 55% in size
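Viability of NIH 3T3 cells after 48 or 72 hr compound treatment at 37 °C was assessed by CellTiter-Glo, with luminescence imaged following a 10 min room-temperature step.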
Of the large screens only hits and unclear results are named; the others gave an inactive call. Unless noted, calls come from the whole dose curve; as a rule, active = well fitted curve in the direction sought with a large enough effect; inconclusive = small, poorly fitted or top-dose-only effect, or another doubt; inactive = no such curve, though single readings can be large; an effect the other way counts as inactive or inconclusive.

COc1cccc(CN2CCCCCCNC(=O)CC2c2ccccc2)c1 (centres undefined)	HEK cytotox inconclusive, NIH3T3 tox inconclusive
CC(C)C[C@@H]1N[C@H](C(=O)NCCCn2ccnc2)Cc2c[nH]c3cccc1c23	HEK cytotox inconclusive, NIH3T3 tox inconclusive
O=C(Cc1ccccc1)N1CCC(N2C(=O)C(OCC3CC3)C23CCCCC3)CC1 (centres undefined)	HEK cytotox inconclusive
O=C(NC1CC1)c1nc(-c2cccnc2)c2ccccn12	NIH3T3 tox 44.7µM (no result: NPR1 antag, FLuc inh)
O=C1Nc2ccc(-c3cccs3)cc2C(=O)N2CC[C@H](NS(=O)(=O)c3cccs3)[C@@H]12	HEK cytotox inconclusive, NIH3T3 tox inconclusive
O=C(Nc1cccc(-c2nnc3n2CCCC3)c1)c1ccccc1Cl	none
Cc1nc(CNC(=O)CCN2Cc3ccccc3OC(c3ccccc3F)C2)cs1 (centres undefined)	none
COc1ccc(N2CCN(C(=O)c3ccc4c(c3)C(O)CCCCCN4C)CC2)cc1 (centres undefined)	NPR1 antag inconclusive, HEK cytotox inconclusive, NIH3T3 tox inconclusive
O=C1Nc2ccccc2CC12CCN2[S+](=O)([O-])c1cccs1 (centres undefined)	none
COc1cccc(-c2ccc(C(=O)N3CCC(N[S+](=O)([O-])c4cccc(C(F)(F)F)c4)CC3)cc2)c1	HEK cytotox 11µM, NIH3T3 tox inconclusive (no result: NPR1 antag, FLuc inh)
CCCN[C@H]1C[C@@H](Cc2cc(COc3ccccc3)on2)C1(C)C	HEK cytotox inconclusive, NIH3T3 tox inconclusive
CCC1Oc2ccc(NC(=O)COc3ccccc3)cc2CN(C(CC)c2ccccc2)C1=O (centres undefined)	HEK cytotox inconclusive, NIH3T3 tox inconclusive
O=C(CN1C(=O)C(c2ccccc2)=NC12CCCC2)NCc1ccc(F)cc1	HEK cytotox 40µM, NIH3T3 tox inconclusive
COc1ccc(OCC2(C)COc3ccc(C(=O)Nc4ccn(C)n4)cc3N2)cc1 (centres undefined)	NPR1 antag 17.8µM, HEK cytotox inconclusive, FLuc inh inconclusive, NIH3T3 tox inconclusive
Cn1ccc2c(C(=O)NCc3cccnc3)nc(-c3cccc(F)c3)cc21	NPR1 antag inconclusive, HEK cytotox 89.1µM, NIH3T3 tox inconclusive
O=C(C[C@@H]1CCNC[C@@H]1Cc1cc(CSc2ccccc2)on1)Nc1ccccc1	HEK cytotox 45µM, NIH3T3 tox 71µM
O=C(Nc1ccccc1)N1CCCC(C(=O)N2CCC(c3nc4ncccc4[nH]3)CC2)C1 (centres undefined)	none (no result: NPR1 antag, FLuc inh)
COc1ccc(CNC(=O)C[C@@H]2C[C@@H](C(C)C)[C@H](CNC(C)=O)C=C2C)cc1	HEK cytotox inconclusive, NIH3T3 tox 100µM
O=C(NCc1ccc(F)cc1)c1nc(-c2ccc(F)cc2)c2cnccn12	HEK cytotox inconclusive, NIH3T3 tox inconclusive
Cc1ccc(CNC(=O)c2ccc(-c3ccc(N4CCSCC4)nc3)cc2)o1	HEK cytotox inconclusive, FLuc inh 28µM, NIH3T3 tox inconclusive
Cc1nnc(-c2cc(-c3cccnc3)ccn2)n1CCN1CCOCC1	NIH3T3 tox inconclusive
O=C(NCC1CC1)c1ccc2nnc(C3CC3)n2c1	none (no result: NPR1 antag, FLuc inh)
Cc1noc2c(-c3cccnc3NC3CCN(C)CC3)cc(-c3ccc(Cl)cc3)nc12	HEK cytotox 89.1µM, NIH3T3 tox 22.4µM
O=[S+]1([O-])NCC2(CCN(Cc3ccc(OC(F)(F)F)cc3)CC2)Nc2ccccc21	HEK cytotox 39.8µM, NIH3T3 tox inconclusive
O=C1COCC2(CN1Cc1ccccc1)CN(C(=O)C1(c3ccccc3)CC1)C2	NIH3T3 tox 79µM
CC(=O)c1cccc(NC(=O)Cn2c(-c3ccccc3)nc(C)cc2=O)c1	HEK cytotox inconclusive
COCCNc1ncc(-c2cccc(N[S+](C)(=O)[O-])c2)c2c1OCC2	HEK cytotox inconclusive, FLuc inh 63µM, NIH3T3 tox inconclusive
COc1ccc(OCC(O)CN2CCC(=O)N(C3CCCC3)Cc3ccccc32)cc1 (centres undefined)	HEK cytotox 40µM, NIH3T3 tox inconclusive (no result: NPR1 antag, FLuc inh)
OCc1cccc(-c2ccc3ncc(Nc4cccc(C(F)(F)F)c4)n3n2)c1	HEK cytotox inconclusive, NIH3T3 tox 50µM
